In all, about 68,000 compounds went through this assay and about 2,700 (4%) showed an effect of 50% or more. The entries come from a sample that favours strong results as a whole.

This assay deals with Plasmodium berghei. As to the kind of experiment: Screen against P. berghei liver stage (PbLuc), transformed with Luciferase, at 2uM. Particulars: tested at 2 uM. It is filed as functional, HepG2.
Take `CS(=O)(=O)N1CCCC12CCCN(C(=O)c1ccno1)C2` (stereo not given): the INHIBITION is on record as 7.3%.
Then `CCc1ccc(CN2CCC3(CCCN(C(=O)N(C)C)C3)C2)o1` (stereo not given), with 1.08%; and `Cc1noc(C)c1C(=O)NCC(c1ccsc1)N(C)C` (stereo not given), with -12.82%; and `CCOC(=O)CCNC(=O)N1CCOC(Cc2cccc(OC)c2)C1` (stereo not given), with 25.37%.
Then `O=C(c1cn(CC(=O)N2CCCCCC2)c2ccccc12)C1CC1`, with -45.95%; and `Cc1noc(C)c1C(=O)N1CCCCC1c1cc(C)n2ccnc2n1` (stereo not given), with 36.98%.
Take `CN(C)CCN1C2(CCN(Cc3nccs3)C2)c2ccccc2S1(=O)=O` (stereo not given): the INHIBITION is reported as 31.25%.
In the case of `CCCc1n[nH]c(C2CN(Cc3nnc(C4CC4)n3C)CCO2)n1` (stereo not given), the INHIBITION turned out to be 30.05%.
For `COc1ccnc(NC(Cc2ccccc2)C(N)=O)n1` (stereo not given), the INHIBITION came out at 33.9%.
Then `O=C(NC1CC1)[C@H]1CC[C@@H]2[C@@H](CCN2c2ncc(F)cn2)O1`, with 1.07%.
For `Cc1nsc(NC2CCOC3(CCCC3)C2)n1` (stereo not given), the INHIBITION was 62%.
On to `O=C(C1CCCCN1Cc1nc(-c2ccco2)no1)N1CCCC1` (stereo not given), for which the INHIBITION is -113.33%.
For `O=C(c1ccc2c(c1)COC2)N1CCCC(n2cncn2)C1` (stereo not given), the INHIBITION is listed as -45.72%.
The result for `Cc1cccc(NC(=O)c2nn(C3CCS(=O)(=O)C3)c3c2CCCC3)n1` (stereo not given) reads 9.29%.
Then `Cc1ccc(C(C)NCc2c(C(C)C)nn(C)c2N2CCOCC2)o1` (stereo not given), with -41.76%; and `Cc1ccccc1CC(C)NC(=O)Nc1cnn(CC(N)=O)c1` (stereo not given), with 81.1%; and `Cn1cc(NC(=O)c2cc3c(s2)CCCC3)cn1`, with -56.09%.
`CCc1ncc2c(n1)CN(Cc1nnc(C(C)C)o1)CC2`: the INHIBITION amounted to 46.76%.
The result for `CS(=O)(=O)NCCCN1CCCC1c1cccc(Br)c1` (stereo not given) reads -8.52%; that for `Nc1ncnc2nc(C3CCN(C(=O)Cc4ccccc4)C3)ccc12` (stereo not given), -7.22%.
Then `CC(C)Nc1nnc(SCc2nnc(C(C)(C)C)o2)s1`, with 13.91%; and `Cc1ccc(-c2c[nH]c([C@@H]3COCCN3Cc3cccnc3)n2)cc1`, with 3.84%.
Take `Cc1cc(C(=O)O)c2c(Br)cccc2n1`: the INHIBITION is given as -34.12%.
As for `COc1ccnc(N(C)Cc2csc(C)n2)n1`, the INHIBITION worked out at -21.99%.
The result for `Cc1nn(C)c(N2CCOCC2)c1CNCc1ccc2c(c1)OCO2` reads 18.01%.
As for `CCn1cnnc1C1CCN(C(=O)c2cc(F)ccc2OC)CC1`, the INHIBITION is on record as 27.5%.
Turning to `CCC1CCCCN1Cc1nc2c(cnn2C)c(=O)[nH]1` (stereo not given), the INHIBITION turned out to be -31.57%.
The result for `O=C1NCC(C(=O)Nc2ncc(Cc3ccccc3)s2)N1` (stereo not given) reads 53.98%.
Consider `Clc1cnccc1N1CCCOCC1`, for which the INHIBITION was -149.33%.
The result for `O=C(c1cccc(F)c1)N1CCc2ncc(Cn3cccn3)n2CC1` reads -39.07%; that for `O=S(=O)(NC1CCC12CCN(CC1CCOCC1)CC2)c1ccccc1` (stereo not given), 51.36%.
With `Cc1cccc(N(CCC(N)=O)CC(=O)Nc2ccccc2)c1`, the INHIBITION is 50.31%.
Regarding `O=C(NCCn1ccnc1)c1ccn(-c2cccc(F)c2)n1`, the INHIBITION came to 8.37%.
The result for `Cc1cc(C)cc(N(C)S(=O)(=O)c2cc(C(=O)O)cs2)c1` reads -8.84%; that for `Cc1cc(-c2cnn(CCNC(=O)c3cc[nH]n3)c2C2CC2)on1`, -2.47%.
As for `COc1ncc(C(F)(F)F)c(C(=O)O)c1Cl`, the INHIBITION is recorded as 30.38%.
Then `Cc1nc(C)n(C2CCCN(C(=O)c3ccc(OC(C)C)nc3)C2)n1` (stereo not given), with 3.33%.
The result for `COc1nc2c(cc1C(=O)N1C[C@@H](N)C[C@H]1C(=O)NC(C)C)CCC2` reads 63.17%; that for `Nc1nccc(N2CCNC(C(=O)NCc3ccccn3)C2)n1` (stereo not given), 50.94%.
Then `CS(=O)(=O)Cc1noc(CN2CCc3c(Cl)cccc3C2)n1`, with -6.67%; and `CN1CCN(C(=O)[C@H]2CC[C@@H]3[C@@H](CCN3Cc3nccs3)O2)CC1`, with 1.78%.
For the compound `Cc1nnc(SCCC(=O)N(C)Cc2c(F)cccc2Cl)[nH]1`, the INHIBITION came to 21.97%.
Then `Cc1ccoc1C1=NNC(=CN2CCOC(Cn3cccn3)C2)O1` (stereo not given), with 60.64%; and `COc1cccc(Cn2cc(C3=CCN(CCO)CC3)cn2)c1`, with 13.24%; and `O=C(Cc1ccsc1)N1CCC(Cn2cc(CCO)nn2)CC1`, with 12.57%.
Turning to `CCCS(=O)(=O)N1Cc2c(ncn2Cc2ccccc2)C[C@H]1C(=O)OC`, the INHIBITION worked out at 39.73%.
Regarding `CC(C)COc1cncc(NCCc2nnc3ccccn23)n1`, the INHIBITION was 39.02%.
Then `CCOc1c(F)cccc1C(=O)N(c1cccnc1)C(C)C`, with -56.64%.
`Cc1cc(C)n(C2CCCN(C(=O)Cc3cccc(F)c3)C2)n1` (stereo not given): the INHIBITION was 14.06%.
Turning to `CCS(=O)(=O)N1CCC(c2cc3n(n2)[C@@H](C(F)(F)F)C[C@@H](C)N3)CC1`, the INHIBITION is on record as -22.38%.

These data come from ChEMBL document CHEMBL4513216, “Probing the Open Global Health Chemical Diversity Library for Multistage-Active Starting Points for Next-Generation Antimalarials” (ACS Infect Dis, 2020).
